Giardia FBPA inh: qHTS Assay for Inhibitors of Fructose-1,6-bisphosphate Aldolase from Giardia Lamblia | A8B2U2 | purified Giardia FBPA | Potency, µM (highest dose often 59.6 µM), usual class: inhibitors | 0.71% of 290,000 active; also: nearly all actives have a fitted effect of over 55% in size
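Giardia FBPA (40 nM reagent) was preincubated 10 min at RT with compound (up to 57.5 uM final), then substrate plus GAPDH/TPI/NAD/arsenate coupling system with diaphorase/resazurin was added; resorufin fluorescence (525/598 nm) was read after 20 min.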
Shiga toxin inh: A qHTS for Small Molecule Inhibitors of Shiga Toxin | Vero cells, Shiga toxin protein synthesis inhibition reporter | inhibition, % at 38.7 µM | 9.2% of 290,000 active; in the data active = inhibition mostly above about 28%, no sharp cut-off; inactive = mostly below about 43%
TbPYK inhibitor: qHTS of Trypanosoma Brucei Inhibitors. TbPYK enzyme, Kinase-Glo Plus ATP luminescence, 45 min. Potency, µM (series often up to 76.8 µM), usual class: inhibitors. 0.12% of 410,000 active; also: nearly all actives have a fitted effect of over 50% in size
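Luminescence from Kinase-Glo Plus, added after a 45-minute room-temperature reaction, served as the end-point read-out. The enzyme and substrate were preincubated with compound before ADP (130 uM final) initiated turnover. Concentration-effect curves came from normalized qHTS data.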
Cycloheximide cs: Cycloheximide Counterscreen for Small Molecule Inhibitors of Shiga Toxin. cell reporter, cycloheximide protein synthesis inhibition counterscreen. max response, %. 12% of 300,000 active. AID 2314, 2010; in the data active = max response mostly above about 13%, no sharp cut-off; inactive = mostly below about 14%; also: read at 38.3 µM for the half of the compounds with a filed dose
RE007 growth inh: qHTS Assay for Inhibitors of the HIV-1 protein Vpr; S. pombe RE007 Vpr strain, BacTiter-Glo ATP luminescence, 24 h; Potency, µM (titrated, usually from 92.2 µM), hits mostly inhibitors; 0.21% of 360,000 active; AID 651644, 2012; active = well fitted falling curve with a large enough effect; inconclusive = small, poorly fitted or top-dose-only effect; inactive = no such curve, though single readings can be large or run the other way; also: nearly all actives have a fitted effect of over 50% in size
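Fission yeast RE007 carrying one integrated HIV-1 vpr copy, seeded at OD 0.01 in PMG+AL medium with 23 nL pinned compound. Grown 24 h at 30 degrees; viability read by BacTiter-Glo luminescence after 5 min.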
LmPK inh: qHTS Assay for Inhibitors of Leishmania Mexicana Pyruvate Kinase (LmPK); Q27686; purified LmPK, Kinase-Glo ATP luminescence, 1 h; Potency, µM (titrated, usually from 57.5 µM), most hits filed as inhibitors; 0.37% of 290,000 active
Target sequence (Q27686 whole entry, looked up): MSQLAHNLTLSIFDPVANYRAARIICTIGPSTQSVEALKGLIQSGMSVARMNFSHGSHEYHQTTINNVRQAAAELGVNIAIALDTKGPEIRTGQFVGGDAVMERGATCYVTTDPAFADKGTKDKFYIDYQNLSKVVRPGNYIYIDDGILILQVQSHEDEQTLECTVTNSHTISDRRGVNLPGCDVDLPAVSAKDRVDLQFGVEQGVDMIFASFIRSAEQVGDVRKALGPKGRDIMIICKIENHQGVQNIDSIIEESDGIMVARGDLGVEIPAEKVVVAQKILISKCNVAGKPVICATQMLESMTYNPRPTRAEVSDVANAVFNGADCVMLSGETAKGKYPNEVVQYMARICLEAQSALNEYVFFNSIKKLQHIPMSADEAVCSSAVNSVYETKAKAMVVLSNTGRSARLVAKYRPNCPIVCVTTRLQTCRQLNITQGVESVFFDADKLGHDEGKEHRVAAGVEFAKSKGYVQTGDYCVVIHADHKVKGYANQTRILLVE
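Kinase-Glo luminescence read after 1 h RT reaction of 0.1 nM LmPK with 0.5 mM PEP and 0.1 mM ADP. Activity scaled between uninhibited and enzyme-free controls.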
Hits are given with their value; 0 = inactive; ? = inconclusive; - = not tested or not shown; [ ] = dose if it differs, or a comment. The entries come from a sample that favours hits as a whole. Unless noted, calls follow the shape of the dose curve; as a rule, active = well fitted curve in the direction sought with a large enough effect; inconclusive = small, poorly fitted or top-dose-only effect, or another doubt; inactive = no such curve, though single readings can be large; an effect the other way counts as inactive or inconclusive.

SMILES	Giardia FBPA inh	Shiga toxin inh	TbPYK inhibitor	Cycloheximide cs	RE007 growth inh	LmPK inh
COc1ccc(C(=O)N/N=C/C(=O)c2ccccc2)cc1	0	49	0	43	0	0
N#Cc1c2n(c(=S)n(-c3ccc(OC(F)F)cc3)c1=O)CCCCC2	0	0	0	0	0	0
COc1ccc(NC(=O)Cn2cnc3c(oc4ccccc43)c2=O)cc1OC	-	-	0	-	-	-
O=C(CCCc1ccccc1)Nc1ccc2c(c1)OCCO2	0	66.4	0	35.6	0	0
Cc1ccccc1-c1nc(C(N)=O)c2c(n1)n(-c1ccc3c(c1)OCO3)c(=O)n2C	-	-	0	-	-	-
Cc1nnc(NC(=O)CSc2ccccc2N)s1	?	0	0	26	0	0
O=C(Nc1cnn(Cc2ccc(Cl)cc2Cl)c1)c1noc2c1CCCC2	0	0	0	14.3	0	0
Clc1ccc2nc(COc3ccccc3)[nH]c2c1	0	-	0	34	0	0
CCC(=O)N1CCc2cc(S(=O)(=O)NC(Cc3ccccc3)C(=O)Nc3ccc(Cl)cc3)ccc21 (centres undefined)	-	-	0	-	-	-
Nc1c(C(=O)NCc2cccs2)nnn1CC(=O)Nc1cccc(F)c1	-	-	0	-	-	-
CCOC(=O)CSc1nc2cc3c(cc2cc1C#N)OCCO3	0	90.5	0	32.8	0	0
O=c1cc(-c2cccc(F)c2)[nH]c2cc(F)ccc12	0	0	-	0	-	-
Cc1ccc(NC(=O)Cc2ccc3c(c2)CCCC3)cc1C	0	0	0	23	0	0
Cc1cc(C)cc(NC(=O)CSc2nccn2Cc2ccco2)c1	-	0	0	22	0	0
Cc1cc(C)n(CCNS(=O)(=O)c2ccccc2)n1	0	0	0	0	0	0
COc1ccc2c(C(=O)CN3CCN(c4ccccc4)CC3)c[nH]c2c1	0	0	0	0	0	0
CCCCNC(=O)C(NC(=O)c1cccnc1)C(=O)c1ccccc1 (centres undefined)	-	-	0	-	0	-
C[C@H]1C(O)[C@@]23CCC4C5(C=[N+](CCO)C[C@]4(C)CCC5)C2C[C@@H]1C3 (some centres undefined)	0	-	-	-	-	-
COC(=O)C1=C(C)NC(COC(N)=O)=C(C(=O)OC(C)C)C1c1cccc(Cl)c1Cl (centres undefined)	-	-	0	-	-	-
COc1ccc(NC(=O)CSc2nc(C)cc(C)n2)cc1	0	0	0	0	0	0
O=C(CCS(=O)(=O)Cc1ccccc1)Nc1nc2c(s1)CCCC2	0	0	0	0	0	0
O=C(CSc1ncccn1)Nc1ccc2c(c1)CCC2	0	129	0	36	0	0
COc1ccccc1-c1nnc(SCC(=O)N2CCOCC2)o1	0	0	0	0	0	0
CC(C)Sc1nc2ccc(N3C(=O)C4CCCCC4C3=O)cc2s1 (centres undefined)	0	0	0	24	0	0
Cc1ccc2c(Sc3ccc(Cl)cc3)c(C(=O)N3CCC(C)CC3)[nH]c2c1	-	-	0	-	-	-
SMILES	Giardia FBPA inh	Shiga toxin inh	TbPYK inhibitor	Cycloheximide cs	RE007 growth inh	LmPK inh
CCOc1ccc(-c2nnc(NC(=O)c3ccc(OCC(C)C)c(OC)c3)o2)cc1	0	0	0	25	0	0
O=C(Nc1cc2c(oc1=O)CCCC2=O)c1ccc(Cl)cc1	0	0	0	19.7	0	0
O=C1OC(c2ccccc2)(c2ccc3cc(O)ccc3c2)c2ccccc21 (centres undefined)	-	-	0	-	0	-
O=C(CN1CCC(n2nnc3cc(C(F)(F)F)ccc32)CC1)Nc1ccc2c(c1)CCC2	0	0	0	0	0	0
CN(CC(=O)Nc1cccc(F)c1)C(=O)C1CCC(C(=O)N(C)CC(=O)Nc2cccc(F)c2)CC1 (centres undefined)	-	-	0	-	0	-
C[C@@]1(C(NC(=O)Cc2ccc(C(F)(F)F)cc2)c2ccc(-c3ccccc3)cc2)C[C@H]1C1CCCCC1 (some centres undefined)	0	-	-	-	-	-
O=C(c1noc2c1CCCC2)N1CCN(C(c2ccccc2)c2ccccc2)CC1	0	0	-	0	-	0
Cc1nc2nc(SCC(=O)NCCc3ccc(Cl)cc3)nn2c(C)c1Cc1ccccc1	-	-	0	-	-	-
O=C(CCC1N=C2c3ccccc3N=C(SCc3cccc(F)c3)N2C1=O)NC1CCCCC1 (centres undefined)	-	-	0	-	-	-
CCN(CC)C(=O)Cn1c(=O)n(-c2ccc(Cl)c(Cl)c2)c(=O)c2c(C)c(C(=O)N(CC)CC)sc21	-	-	0	-	-	-
Cc1ccc(OCCc2csc(N)n2)cc1	0	54	0	34	0	0
COc1ccc(OC)c(-c2csc(NC(=O)Cc3ccccc3F)n2)c1	0	40.6	0	27.6	0	0
Cc1ccc(Nc2nc(C(=O)NCC3CCCO3)cs2)cc1 (centres undefined)	0	51	0	24	0	0
C[C@H](NC(=O)c1ccc(Cl)cc1)C(=O)NNC(=O)c1cccs1	-	-	0	-	0	-
CC(C)CCC[C@@H](C)[C@@H]1CC[C@H]2C3=CC=C4CC(O)CC[C@]4(C)[C@H]3CC[C@@]21C (some centres undefined)	0	0	-	0	-	-
CC(C)=CCCC(C)NC(=O)NC1CCCCC1 (centres undefined)	0	0	0	22.6	0	0
Cc1cc(N/N=C/c2cccc(Cl)c2)nc(NCc2ccccc2)n1	0	0	0	22.9	0	0
O=C(CNC(=O)c1cccs1)OCc1c(F)cccc1Cl	0	103	0	48	0	0
CC(=O)Nc1ccc(S(=O)(=O)N2CCN(Cc3csc(C)n3)CC2)cc1	?	0	0	0	0	0
Cc1occc1C(=O)N=Nc1c(O)n(C)c2ccccc12	0	58	0	36	0	0
Cc1ccc(CNc2ccc3c(c2)OCO3)c(C)c1	?	91	-	44	-	0
O=[N+]([O-])c1ccccc1CSc1nc2ccccc2o1	0	74.5	0	39.8	0	0
C(=N/Nc1nccs1)/c1cccnc1	0	0	0	0	0	0[11.5 µM]
Cc1ccc(CNC(=O)CCS(=O)(=O)c2cc3c4c(c2)CCN4C(=O)CC3)cc1	-	-	0	-	-	-
COc1ccc(C(C)(O)c2nc(-c3cccc(C(F)(F)F)c3)cs2)cc1 (centres undefined)	-	-	0	-	35µM	-
COc1cccc(CC(=O)Nc2nc(C)cs2)c1	0	71.6	0	42.7	0	0
COc1cc(NC(=S)Nc2ccc3c(c2)OCCO3)cc(OC)c1OC	0	68.5	0	32.3	0	0
CCOc1ccc(S(=O)(=O)/N=C(\N)c2ccccc2)cc1	0	0	0	0	0	0
Cc1ccc2cc(C#N)c(N3CCN(C)CC3)nc2c1	0	0	0	0	0	0
